Among the data in PubChem BioAssay (NCI) are growth values, retold here.

SMILES strings stand for the structures. Where “and” joins values, the source holds several entries; their conditions need not be identical. Equal values may be shown once. This is part of a sample that, as a whole, favours compounds with a hit. Of some 83,000 tested, about 20% had one in any assay.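 In brief: 96-well plates, 48 h treatment, single concentration, percent growth endpoint.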 Calls of active or inactive are those of the source. How the source made its calls: active means growth percent below 10; inactive means the rest.

Common to all, as to assay: NCI-60 one-dose screen, 48 h (100 = growth as untreated, 0 = no growth, -100 = all killed)
The subject of assay [1] is SR leukemia. The settings on record: 10 µM unless noted.
The test system of assay [2] is RPMI-8226 leukemia. The settings on record: 10 µM unless noted.
The test system of assay [3] is OVCAR-5 ovarian. The settings on record: 10 µM unless noted.
In assay [4] the test system is OVCAR-4 ovarian. The settings on record: 10 µM unless noted.
Assay [5] concerns SK-OV-3 ovarian. The settings on record: 10 µM unless noted.
Assay [6] has as its system IGROV1 ovarian. The settings on record: 10 µM unless noted.
For assay [7], the system named is OVCAR-3 ovarian. The settings on record: 10 µM unless noted.
Assay [8] has as its system HS 578T breast. The settings on record: 10 µM unless noted.
The test system of assay [9] is NCI/ADR-RES ovarian. The settings on record: 10 µM unless noted.
Assay [10] concerns T-47D breast. The settings on record: 10 µM unless noted.
The test system of assay [11] is BT-549 breast. The settings on record: 10 µM unless noted.
The test system of assay [12] is MDA-MB-435 melanoma. The conditions noted are these: 10 µM unless noted.
Assay [13] concerns SW-620 colon. The settings on record: 10 µM unless noted.
Assay [14] has as its system MCF7 breast.
Assay [15] relates to HCT-116 colon. The conditions noted are these: 10 µM unless noted.
The subject of assay [16] is HCC-2998 colon. The settings on record: 10 µM unless noted.
Assay [17] relates to KM12 colon. The settings on record: 10 µM unless noted.
The subject of assay [18] is OVCAR-8 ovarian. The conditions noted are these: 10 µM.

For the compound `Cc1c(N)nc([C@H](CC(N)=O)NC[C@H](N)C(N)=O)nc1C(=O)N[C@H](C(=O)N[C@H](C)[C@@H](O)[C@H](C)C(=O)N[C@H](C(=O)NCCc1nc(-c2nc(C(=O)NCCC[S+](C)C)cs2)cs1)[C@@H](C)O)C(OC1OC(CO)C(O)C(O)C1OC1OC(CO)C(O)C(OC(N)=O)C1O)c1cnc[nH]1` (some centres not stated), the growth in assay [1] was -4.59% [2.5 µM] (active); in [2] it was 76.4% [2.5 µM] (inactive); in assay [3], 59.5% [2.5 µM] (inactive); in assay [4], 104% [2.5 µM] (inactive); in assay [5] it was 98% [2.5 µM] (inactive); in [6], 42.3% [2.5 µM] (inactive). The growth in assay [7] is 83.5% [2.5 µM] (inactive); in assay [8], -2.02% [2.5 µM] (active); in assay [9] it was 39.3% [2.5 µM] (inactive); in assay [10] it was 92.2% [2.5 µM] (inactive); in assay [11], 54% [2.5 µM] (inactive); in assay [12], 85.1% [2.5 µM] (inactive). Besides, the growth is 83.4% [2.5 µM] (inactive) in assay [13]; 52.9% (inactive) in assay [14] (2.5 µM); 15.6% (inactive) and 0.932% (active) in [14] (25 µM); 34.2% [2.5 µM] (inactive) in assay [15]; 5.84% [2.5 µM] (active) in [16]; 80.9% [2.5 µM] (inactive) in [17].
In the case of `C[C@]12CC[C@H](O)CC1=CC[C@@H]1[C@@H]2CC[C@]2(C)C(=O)CC[C@@H]12`, the growth in assay [1] was -4.91% (active); in assay [2], 80.4% (inactive); in assay [3], 92.3% (inactive); in [4] it was 95.3% (inactive); in assay [5], 116% (inactive); in assay [6], 80.5% (inactive). Besides, the growth in [7] is 90.6% (inactive); in assay [8], 130% (inactive); in assay [9], 99.1% (inactive); in assay [10] it was 96.4% (inactive); in assay [11] it was 98.3% (inactive); in [12] it was 90.3% (inactive). The growth in assay [13] is 110% (inactive); in assay [14] (10 µM) it was 130% (inactive); in [15], 91.6% (inactive); in assay [16], 90.7% (inactive); in assay [17], 97.1% (inactive).
Turning to `CC(=O)O[C@H]1C[C@@H]2OC3C=C(C)CCC3(C)[C@@]1(C)[C@@]21CO1` (some centres not stated), the growth was -17.5% (active) in assay [1]; -16.3% (active) and -26.9% (active) in assay [2]; -9.39% (active) and -19.9% (active) in assay [18]; 6.22% (active) and 5.12% (active) in assay [3]; -5.17% (active) and -15.1% (active) in [4]; 5.54% (active) and -8.41% (active) in [5]. Further, the growth in assay [6] was -12.6% (active) and -11.8% (active); in assay [7] it was -17.6% (active) and -41.3% (active); in assay [8], -6.29% (active); in assay [9] it was -14% (active) and -10.5% (active); in assay [10], -4.55% (active) and -14.4% (active); in assay [11] it was -28.8% (active) and -11.6% (active). For the same compound, the growth in assay [12] was -21.1% (active) and -27.5% (active); in assay [13], 0.513% (active) and -7.31% (active); in [14] (10 µM), -0.46% (active) and -15% (active); in [15], -22.5% (active) and -18.6% (active); in [16], -27.6% (active) and -20.3% (active); in assay [17], -21.9% (active) and -43% (active).
With `O=C1c2ccccc2C(=O)C(Cl)C1Cl` (configuration not stated), the growth is 35.6% (inactive) in [1]; 31.1% (inactive) in assay [2]; 91.9% (inactive) in assay [18]; 112% (inactive) in assay [3]; -89% (active) in assay [4]; 99.5% (inactive) in assay [5]. Moreover, the growth in [6] was 78.4% (inactive); in assay [7], -75.2% (active); in assay [9], 86.5% (inactive); in assay [10], -38% (active); in assay [11], 78.5% (inactive); in assay [12], 95.9% (inactive). Further, the growth in [14] (10 µM) was -62.2% (active); in [15], -95.7% (active); in assay [16], 111% (inactive); in [17], 56.8% (inactive).
For `NCCc1ccc(OCc2ccccc2)c(OCc2ccccc2)c1`, the growth in assay [1] was -27.5% (active); in assay [2], 69.7% (inactive); in [18] it was 79.3% (inactive); in assay [3] it was 105% (inactive); in [4], 86.3% (inactive); in assay [5] it was 91.2% (inactive). Further, the growth in assay [6] was 75.2% (inactive); in assay [7] it was 88.3% (inactive); in assay [8] it was 126% (inactive); in assay [9], 87.9% (inactive); in assay [10], 69.2% (inactive); in assay [11], 89.4% (inactive). Besides, the growth was 88.1% (inactive) in [12]; 83.7% (inactive) in assay [13]; 69.9% (inactive) in assay [14] (10 µM); 61.8% (inactive) in assay [15]; 34.6% (inactive) in [16]; 80.7% (inactive) in assay [17].
As for `COc1ccccc1/C=C(/C)[N+](=O)[O-]`, the growth in assay [1] is 10% (inactive) and 92.3% (inactive); in assay [2] it was 0.614% (active) and 118% (inactive); in assay [18] it was 85.6% (inactive) and 103% (inactive); in [3], 104% (inactive) and 91.1% (inactive); in assay [4] it was 105% (inactive) and 102% (inactive); in assay [5] it was 115% (inactive) and 81.6% (inactive). In addition, the growth in assay [6] is 71.5% (inactive) and 95.9% (inactive); in assay [7] it was 78.2% (inactive) and 101% (inactive); in [8], 97.2% (inactive) and 118% (inactive); in [9], 95.1% (inactive) and 104% (inactive); in [10], 35.7% (inactive) and 86.6% (inactive); in assay [11], 83.6% (inactive) and 101% (inactive). In addition, the growth was 79.2% (inactive) and 105% (inactive) in assay [12]; 49.8% (inactive) and 106% (inactive) in assay [13]; 7.37% (active) and 105% (inactive) in assay [14] (10 µM); 44% (inactive) and 98.6% (inactive) in [15]; 103% (inactive) and 99% (inactive) in [16]; 70% (inactive) and 99.8% (inactive) in [17].
In the case of `CC[C@@]1(O)C(=O)OCc2c1cc1n(c2=O)Cc2cc3ccccc3nc2-1`, the growth was -3.04% (active) in assay [1]; -39.7% (active) in [2]; -1.11% (active) in [3]; -36.2% (active) in [4]; 7.05% (active) in [5]; -62.2% (active) in assay [6]. Besides, the growth was -34% (active) in assay [7]; 22.6% (inactive) in [8]; -2.49% (active) in assay [9]; -7.95% (active) in assay [10]; -39.9% (active) in assay [11]; -81.5% (active) in assay [12]. Moreover, the growth is -1.68% (active) in assay [13]; 2.07% (active) in assay [14] (10 µM); -12.5% (active) in [15]; -73.8% (active) in assay [16]; -42.1% (active) in assay [17].
